Reference: PubChem BioAssay AID1159580 (chemical genetic matrix, 2015)
Hit rate of the full screen: of about 5,500 compounds, about 2,000 (36%) were called active. Not shown: some 18% with an inconclusive outcome. Some of the results follow. Unmarked numbers belong to inactive results. Cut-off read from the data, not from the text of the source: active = normalized growth mostly below about 0.91 (no sharp cut-off); inconclusive = no clear call, values can overlap the other calls; inactive = mostly above about 0.92.

Experiment: chemical genetic growth profiling, strain panel (AID 1159580);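 note: tested at 20 µM; growth read once vehicle control cultures reached saturation at 30 °C; 1 = growth at the plate median or of vehicle wells; lower values mean less growth of the strain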
Conditions: growth OD

Compound: O=C1C[C@@H](c2ccccc2)Oc2cc(O)cc(O)c21
- normalized growth (S. cerevisiae deletion strains, locus YBR021W, strain FUR4, active compounds read low): 0.958
- normalized growth (S. cerevisiae deletion strains, locus YBR229C, strain ROT2, active compounds read low): 0.927
- normalized growth (S. cerevisiae deletion strains, locus YCL029C, strain bik1, active compounds read low): 0.939
- normalized growth (S. cerevisiae deletion strains, locus YDL035C, strain GPR1, active compounds read low): 0.884
- normalized growth (S. cerevisiae deletion strains, locus YDL074C, strain BRE1, active compounds read low): 0.858
- normalized growth (S. cerevisiae deletion strains, locus YDL101C, strain DUN1, active compounds read low): 0.899
- normalized growth (S. cerevisiae deletion strains, locus YDL134C, strain PPH21, active compounds read low): 0.903
- normalized growth (S. cerevisiae deletion strains, locus YDL185W, strain tfp1, active compounds read low): 0.932
- normalized growth (S. cerevisiae deletion strains, locus YDL192W, strain arf1, active compounds read low): 0.871 (active)
- normalized growth (S. cerevisiae deletion strains, locus YDR101C, strain arx1, active compounds read low): 0.943
- normalized growth (S. cerevisiae deletion strains, locus YDR150W, strain NUM1, active compounds read low): 0.949
- normalized growth (S. cerevisiae deletion strains, locus YDR162C, strain NBP2, active compounds read low): 0.859
- normalized growth (S. cerevisiae deletion strains, locus YDR318W, strain mcm21, active compounds read low): 0.875 (active)
- normalized growth (S. cerevisiae deletion strains, locus YDR388W, active compounds read low): 0.95
- normalized growth (S. cerevisiae deletion strains, locus YDR502C, strain sam2, active compounds read low): 0.892 (active)
- normalized growth (S. cerevisiae deletion strains, locus YEL061C, strain CIN8, active compounds read low): 0.957
- normalized growth (S. cerevisiae deletion strains, locus YER110C, active compounds read low): 0.924
- normalized growth (S. cerevisiae deletion strains, locus YER155C, strain BEM2, active compounds read low): 0.955
- normalized growth (S. cerevisiae deletion strains, locus YER167W, strain BCK2, active compounds read low): 0.947
- normalized growth (S. cerevisiae deletion strains, locus YGL078C, strain dbp3, active compounds read low): 0.947
- normalized growth (S. cerevisiae deletion strains, locus YGL086W, strain mad1, active compounds read low): 1
- normalized growth (S. cerevisiae deletion strains, locus YGL248W, strain PDE1, active compounds read low): 0.884 (active)
- normalized growth (S. cerevisiae deletion strains, locus YGR078C, strain PAC10, active compounds read low): 0.86
- normalized growth (S. cerevisiae deletion strains, locus YGR135W, strain pre9, active compounds read low): 0.843 (active)
- normalized growth (S. cerevisiae deletion strains, locus YGR252W, strain gcn5, active compounds read low): 0.595 (active)
- normalized growth (S. cerevisiae deletion strains, locus YHR030C, strain SLT2, active compounds read low): 0.97
- normalized growth (S. cerevisiae deletion strains, locus YHR079C, strain IRE1 (second series), active compounds read low): 0.952
- normalized growth (S. cerevisiae deletion strains, locus YHR094C, strain hxt1, active compounds read low): 0.934
- normalized growth (S. cerevisiae deletion strains, locus YHR129C, strain ARP1, active compounds read low): 0.942
- normalized growth (S. cerevisiae deletion strains, locus YHR200W, strain rpn10, active compounds read low): 0.942
- normalized growth (S. cerevisiae deletion strains, locus YIL066C, strain RNR3, active compounds read low): 0.887
- normalized growth (S. cerevisiae deletion strains, locus YIL073C, strain SPO22, active compounds read low): 0.91
- normalized growth (S. cerevisiae deletion strains, locus YIL125W, strain kgd1, active compounds read low): 0.957
- normalized growth (S. cerevisiae deletion strains, locus YIR030C, strain dcg1, active compounds read low): 0.942
- normalized growth (S. cerevisiae deletion strains, locus YJL095W, strain BCK1, active compounds read low): 0.816
- normalized growth (S. cerevisiae deletion strains, locus YJL134W, strain LCB3, active compounds read low): 0.963
- normalized growth (S. cerevisiae deletion strains, locus YJL168C, strain set2, active compounds read low): 0.961
- normalized growth (S. cerevisiae deletion strains, locus YJL187C, strain SWE1 (second series), active compounds read low): 0.893
- normalized growth (S. cerevisiae deletion strains, locus YJR043C, strain POL32, active compounds read low): 0.906
- normalized growth (S. cerevisiae deletion strains, locus YJR075W, strain HOC1, active compounds read low): 0.919
- normalized growth (S. cerevisiae deletion strains, locus YKL009W, strain mrt4, active compounds read low): 0.847 (active)
- normalized growth (S. cerevisiae deletion strains, locus YKL068W, active compounds read low): 0.949
- normalized growth (S. cerevisiae deletion strains, locus YKL085W, strain MDH1 (second series), active compounds read low): 0.929
- normalized growth (S. cerevisiae deletion strains, locus YKL085W, strain MDH1, active compounds read low): 0.929
- normalized growth (S. cerevisiae deletion strains, locus YKL190W, strain CNB1, active compounds read low): 0.955
- normalized growth (S. cerevisiae deletion strains, locus YKR001C, strain vps1, active compounds read low): 0.878 (active)
- normalized growth (S. cerevisiae deletion strains, locus YLR039C, strain RIC1, active compounds read low): 0.711
- normalized growth (S. cerevisiae deletion strains, locus YLR058C, strain SHM2, active compounds read low): 0.887 (active)
- normalized growth (S. cerevisiae deletion strains, locus YLR102C, strain apc9, active compounds read low): 0.957
- normalized growth (S. cerevisiae deletion strains, locus YLR262C, strain YPT6, active compounds read low): 0.656
- normalized growth (S. cerevisiae deletion strains, locus YLR268W, strain sec22, active compounds read low): 0.943
- normalized growth (S. cerevisiae deletion strains, locus YLR330W, strain CHS5, active compounds read low): 0.946
- normalized growth (S. cerevisiae deletion strains, locus YLR342W, strain FKS1 (second series), active compounds read low): 0.79 (active)
- normalized growth (S. cerevisiae deletion strains, locus YLR371W, strain rom2, active compounds read low): 0.968
- normalized growth (S. cerevisiae deletion strains, locus YLR418C, strain cdc73, active compounds read low): 0.711 (active)
- normalized growth (S. cerevisiae deletion strains, locus YML016C, strain PPZ1, active compounds read low): 0.96
- normalized growth (S. cerevisiae deletion strains, locus YML032C, strain rad52, active compounds read low): 0.864 (active)
- normalized growth (S. cerevisiae deletion strains, locus YML124C, strain tub3, active compounds read low): 0.947
- normalized growth (S. cerevisiae deletion strains, locus YMR078C, strain ctf18, active compounds read low): 0.929
- normalized growth (S. cerevisiae deletion strains, locus YMR223W, strain ubp8, active compounds read low): 0.862 (active)
- normalized growth (S. cerevisiae deletion strains, locus YMR307W, strain GAS1, active compounds read low): 0.742
- normalized growth (S. cerevisiae deletion strains, locus YNL067W, strain RPL9B, active compounds read low): 0.884
- normalized growth (S. cerevisiae deletion strains, locus YNL128W, strain TEP1, active compounds read low): 0.936
- normalized growth (S. cerevisiae deletion strains, locus YNL153C, strain GIM3, active compounds read low): 0.895
- normalized growth (S. cerevisiae deletion strains, locus YNL233W, strain BNI4, active compounds read low): 0.886
- normalized growth (S. cerevisiae deletion strains, locus YNL250W, strain rad50, active compounds read low): 0.954
- normalized growth (S. cerevisiae deletion strains, locus YNL271C, strain bni1, active compounds read low): 0.93
- normalized growth (S. cerevisiae deletion strains, locus YNL298W, strain CLA4, active compounds read low): 0.877 (active)
- normalized growth (S. cerevisiae deletion strains, locus YNL307C, strain MCK1, active compounds read low): 0.901 (active)
- normalized growth (S. cerevisiae deletion strains, locus YNL322C, strain KRE1, active compounds read low): 0.938
- normalized growth (S. cerevisiae deletion strains, locus YNR052C, strain pop2, active compounds read low): 0.943
- normalized growth (S. cerevisiae deletion strains, locus YOL012C, strain htz1): 0.987
- normalized growth (S. cerevisiae deletion strains, locus YOL147C, strain pex11, active compounds read low): 0.933
- normalized growth (S. cerevisiae deletion strains, locus YOR061W, strain CKA2, active compounds read low): 0.934
- normalized growth (S. cerevisiae deletion strains, locus YOR069W, strain VPS5, active compounds read low): 0.943
- normalized growth (S. cerevisiae deletion strains, locus YOR136W, strain idh2, active compounds read low): 0.968
- normalized growth (S. cerevisiae deletion strains, locus YOR144C, strain elg1, active compounds read low): 0.945
- normalized growth (S. cerevisiae deletion strains, locus YOR184W, strain ser1, active compounds read low): 0.757 (active)
- normalized growth (S. cerevisiae deletion strains, locus YOR316C, strain cot1, active compounds read low): 0.943
- normalized growth (S. cerevisiae deletion strains, locus YPL055C, strain LGE1, active compounds read low): 0.844
- normalized growth (S. cerevisiae deletion strains, locus YPL241C, strain CIN2, active compounds read low): 0.955
- normalized growth (S. cerevisiae deletion strains, locus YPR119W, strain clb2, active compounds read low): 0.949
- normalized growth (S. cerevisiae deletion strains, locus YPR141C, strain kar3, active compounds read low): 0.955
- normalized growth (S. cerevisiae deletion strains, locus YPR163C, strain tif3, active compounds read low): 0.927
- normalized growth (S. cerevisiae deletion strains, locus YPR167C, strain met16, active compounds read low): 0.909 (active)
- normalized growth (S. cerevisiae deletion strains, strain wtn01, active compounds read low): 0.99
- normalized growth (S. cerevisiae strains, strain wild type, active compounds read low): 0.927
